# Data reported in PubChem BioAssay (NCI).
# Compounds without any hit were thinned out: in the full panel of roughly 83,000, 20% have a hit.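 Testing used 96-well plates and a 48-hour single-concentration exposure. Example: -40 means 40% of the starting cells died.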 The source made the active and inactive calls.
# Test system: OVCAR-4 ovarian
# Test: NCI-60 one-dose screen, 48 h (100 = growth as untreated, 0 = no growth, -100 = all killed)
# Conditions: 10 µM unless noted
# Experimental: Growth inhibition of the OVCAR-4 human tumor cell line is measured as a screen for anti-cancer activity. Cells are grown in 96 well plates and exposed to the test compound for 48 hours. Compounds are tested at a single concentration, which is 10^-5 M for most compounds. The reported endpoint is percent growth (GI% or GIPRCNT), where numbers from 0 - 100% represent growth inhibition, and numbers from -100% - 0 represent cell death. For example, a value of 40 represents 60% growth inhibition. A value of 0 means no net growth occurred over the course of the experiment. A value of -40 indicates 40% of cells at the beginning of the experiment died by the end of the experiment. A value of -100 means all cells are dead at the end of the experiment.
# NCI-60 Human Tumor Cell Lines Screen was performed using the standard one-dose NCI protocol, which is described in more detail at https://dtp.cancer.gov/discovery_development/nci-60/default.htm.
# Compounds with GIPRCNT values below 10 were considered active. Activity score was based on GIPRCNT using the following formula: […]
# Score is 0 for GIPRCNT values of 100 or above, 50 for GIPRCNT values of 0, and 100 for GIPRCNT values of -100.
row,SMILES,growth
1,COc1ccc(NC(=O)c2sc3nc4c(cc3c2N)CCCC4)cc1,57.3% (inactive)
2,O=C(CCl)Nc1ccc2c(Nc3cc(O)ccc3Cl)ncnc2c1,-65.2% (active)
3,CNC(=O)c1c(NC(=O)c2ccc(C(C)(C)C)cc2)sc2c(CN(C)C)c(O)ccc12,67.5% (inactive)
4,Nc1ccc([N+](=O)[O-])cc1N=C/C=C/c1ccccc1,79.4% (inactive)
5,Cc1cccc(-n2c(C)nc3ccc(N4CCCNC4=O)cc3c2=O)c1,99.3% (inactive)
6,O=C(O)c1cn(C2CC2)c2cc(N3CCN(C(=O)N/N=C/c4ccccc4)CC3)c(F)cc2c1=O,102% (inactive)
7,CCOC(=O)c1c(NC(=O)c2ccc(OC)cc2)sc2c(CN(C)C)c(O)ccc12,85.2% (inactive)
8,CC[C@H](C)[C@H](NC(=O)[C@H](CCCNC(=N)N)NC(=O)[C@H](Cc1c[nH]c2ccccc12)NC(=O)[C@@H](NC(=O)[C@H](CCCCN)NC(=O)[C@H](CCCCN)NC(=O)[C@@H](NC(=O)[C@@H](NC(=O)[C@@H](NC(=O)[C@H](CCCCN)NC(=O)[C@H](Cc1ccccc1)NC(=O)[C@H](CCCCN)NC(=O)[C@H](CCCCN)NC(=O)[C@H](Cc1ccccc1)NC(=O)[C@@H](NC(=O)[C@@H](N)CCCCN)[C@@H](C)CC)[C@@H](C)O)[C@@H](C)CC)[C@@H](C)CC)C(C)C)C(=O)N[C@@H](Cc1ccccc1)C(=O)NCC(=O)N[C@@H](CCCNC(=N)N)C(=O)N[C@@H](Cc1ccccc1)C(N)=O,-31.3% (active)
9,CCn1cc(C(=O)N/N=C/c2ccc(Br)cc2)c(=O)c2cc(F)c(N3CCNC(C)C3)c(F)c21 (stereo not given),81.7% (inactive)
10,Cc1ccc(/C=C2\CN(C(=O)C(Cl)Cl)C/C(=C\c3ccc(C)cc3)C2=O)cc1,25% (inactive)
11,CCN(CCO)CC(C)Nc1ccc([N+](=O)[O-])c2sc3ccccc3c(=O)c12 (stereo not given),43.7% (inactive)
12,COc1cccc(Nc2ccnc3[nH]c4ccc([N+](=O)[O-])cc4c23)c1,27.2% (inactive)
13,COc1ccc(-c2cc(-c3cc(OC)c(OC)c(OC)c3)c(C#N)c(=O)n2CCCCCC(=O)NO)cc1,100% (inactive)
14,Cc1ccc(O)c(NC(=O)c2ccc(CNc3ccnc(C(F)(F)F)c3)cc2)c1,53.1% (inactive)
15,COP(=O)(OC)c1nnn(-c2cccc([N+](=O)[O-])c2)c1C,103% (inactive)
16,O=C(CSc1nc2ccc([N+](=O)[O-])cc2[nH]1)Nc1cccc([N+](=O)[O-])c1,28.7% (inactive)
17,NC(CSC(c1ccccc1)(c1ccccc1)c1ccc2c(c1)OCO2)C(=O)O (stereo not given),70.7% (inactive)
18,C=C(c1ccc(C(=O)O)cn1)c1cc2c(cc1C)C(C)(C)CCC2(C)C,85.2% (inactive)
19,COc1ccc2nc3cc(Cl)ccc3c(NCCN)c2c1,-86% (active)
20,CCCCC(=O)Nc1ncc(Cc2ccccc2Cl)s1,68.1% (inactive)

row,SMILES,growth
1,O=C(Cn1cc(CN2C(=O)c3ccccc3S2(=O)=O)nn1)Nc1cccc(Cl)c1,109% (inactive)
2,N#Cc1c(NC(=O)c2cccs2)[n+]([O-])c2ccc(Cl)cc2[n+]1[O-],94.8% (inactive)
3,O=C1OCC2=C1C(c1cccc(F)c1)c1cc3c(cc1N2CCO)OCO3 (stereo not given),57.3% (inactive)
4,CCCCSCC(=O)c1ccccc1,100% (inactive)
5,CCN(CC)CCOc1nc2c3ccc(Cl)cc3nn2c2ccccc12,35.4% (inactive)
6,CCN(C(=O)N1CCN(c2cc3c(cc2F)c(=O)c(C(=O)O)cn3C2CC2)CC1)c1nc(-c2ccc(C)cc2)cs1,31.5% (inactive)
7,COc1ccc(Nc2ncc(C(N)=O)c(NCCCNC(=O)C3CCC3)n2)cc1,81% (inactive)
8,Cc1cc(F)ccc1S(=O)(=O)Nc1cc(-c2c(O)ccc3ccccc23)c(O)c2ccccc12,-8.24% (active)
9,COc1ccc2c(O)c(/C=C3\N=Nc4ccccc43)oc2c1C[C@H]1CCNC[C@H]1F,57.6% (inactive)
10,CCCCCCC(=O)Nc1ncc(Cc2ccc(C)cc2)s1,50.1% (inactive)
11,COc1cc(/C=C2\C(=O)N(c3c(Cl)cccc3Cl)c3ccccc32)cc(OC)c1OCCCCCCn1c2ccccc2c(=O)c2ccccc21,95.5% (inactive)
12,CCN1C(=O)N(CC)C2C1NN=C1SCC(=O)N12 (stereo not given),32.6% (inactive)
13,O=C(N/N=C/c1ccc(Cl)cc1Cl)c1ccc2nc(-c3ccc(Cl)cc3)[nH]c2c1,-17.9% (active)
14,CN1CCN(CCOc2ccc(-c3cnc4c(-c5ccc(C(F)(F)F)cc5)cnn4c3)cc2)CC1,57.2% (inactive)
15,Cc1ccc2nc(Cl)c(Cn3nnnc3SCc3ccccc3)cc2c1,86.9% (inactive)
16,CCCCCCC(CCCC)COC(=O)c1ccc(Cl)cc1 (stereo not given),99.4% (inactive)
17,Oc1c(CN2CCCC2)cc(COCc2ccccc2)c2cccnc12,14.3% (inactive)
18,CO[C@H](C(=O)[C@@H](O)[C@@H](C)O)[C@@H]1Cc2cc3cc(O[C@H]4C[C@@H](O[C@H]5C[C@@H](O)[C@H](O)C(C)O5)[C@H](O)C(C)O4)c(C)c(O)c3c(O)c2C(=O)[C@H]1O[C@H]1C[C@@H](O[C@H]2C[C@@H](O[C@H]3C[C@@H](OC)[C@H](O)C(C)O3)[C@@H](O)C(C)O2)C(O)(O)C(C)O1 (stereo not given in full),21.7% (inactive)
19,O=C1CC2C=CCN2C=C1NC(=O)C1CCCCC1 (stereo not given),105% (inactive)
20,COc1cc(C(=O)c2c(N)ncn2-c2ccccc2)cc(OC)c1OC,101% (inactive)
